Laboratory results reported in ChEMBL document CHEMBL4513216, “Probing the Open Global Health Chemical Diversity Library for Multistage-Active Starting Points for Next-Generation Antimalarials” (ACS Infect Dis, 2020).
The campaign covered roughly 69,000 compounds. About 8,600 (12%) showed an effect of 50% or more. The sample holds strong results, similar compounds and a random draw of the others, so the mix is not that of the screen.

tested on: Plasmodium berghei; test: Screen against P. berghei liver stage (PbLuc), transformed with Luciferase, at 10uM; assay type: functional, HepG2; details: tested at 10 uM

Compound	INHIBITION [%]
COc1ccc(Cl)cc1Nc1nc(N)c(C(C)=O)s1	9.32
O=C(c1c[nH]c(=O)cn1)N1C[C@H]2CC[C@@H](C1)N(Cc1ccccc1)C2	17.2
CN(C)C1CCN(C(=O)C2SCCc3ccccc32)CC1 (stereo not given)	19.2
CNC(=O)CN1CCO[C@H]2CN(CC3CCOC3)C[C@H]21 (stereo not given in full)	8.85
CCS(=O)(=O)N1CCN(C(=O)NC(C)C)CC2(CNC(=O)C2)C1 (stereo not given)	3.25
COCCN1CCC(CNC(=O)C2(c3ccc(Br)cc3)CCCC2)C1 (stereo not given)	52.5
COCCCn1ccc(NCc2ccc(NC(C)=O)cc2)n1	19.7
CC(C(N)=O)n1nc(-c2cccs2)cc(N)c1=O (stereo not given)	17.4
COC(=O)CCC(=O)NCc1cccnc1N1CCc2ccccc2C1	-13.1
Fc1ccc(CNCC2OCCc3cn(CC4CC4)nc32)cc1 (stereo not given)	46.6
COCCCN1CCCCC12CC(=O)N(Cc1ccccn1)C2 (stereo not given)	18.7
O=C(CCNc1ncccn1)N1CCC(Nc2cccnn2)CC1	0.411
Cc1sc2nc(C(F)(F)F)nc(N3CCC(NS(C)(=O)=O)CC3)c2c1C	34.4
CCC(CC)c1nnc(NC(=O)N2CCCC(NC(C)=O)C2)s1 (stereo not given)	52
COc1ccc(C(=O)N2CCCC(CNS(C)(=O)=O)C2)cc1F (stereo not given)	11.6
Cc1cnc(C(=O)N2CCCC(c3c(C)c(=O)nc4n3CCC4)C2)cn1 (stereo not given)	-17.7
CNC(=O)[C@@H](CC(C)C)N1CCC[C@H]1C(=O)N(C)Cc1cccnc1	45.1
O=C(COC[C@]12COC[C@H]1CN(C1CCC1)C2)N1CCCC1	60.2
CC1(C)CN(C(=O)CC2CCS(=O)(=O)CC2)C[C@]1(C)O	34.4
O=C([C@H]1CC[C@@H]2[C@@H](CCN2C2CCOCC2)O1)N1CCOCC1	25.6
O=C([C@@H]1C[C@@H]2CCN(C3CCOCC3)C[C@H]2O1)N1CCOCC1	-28
COCCOCC1(CNCc2cccc(OC)c2)C[C@@H](O)[C@@H](O)C1 (stereo not given in full)	12.4

Compound	INHIBITION [%]
CN(C)S(=O)(=O)N1CCC(C(O)c2ccc(Cl)cc2)CC1 (stereo not given)	-9.8
CS(=O)(=O)N[C@H]1CCO[C@]2(CCN(CC3CCOCC3)C2)C1	-44.4
O=C(Cc1ccccc1)N1CCCC2(COCCN(CC3CC3)C2)C1 (stereo not given)	19.5
COCCNC(=O)[C@@]12CCO[C@@H]1CCN(Cc1ccc(OC)cc1)C2	39.2
Cc1cnccc1CN1CC[C@@](C)(O)[C@H](Oc2ccccc2)C1	39.2
CN1CCc2cc(C(CNS(=O)(=O)c3cccs3)N3CCCC3)ccc21 (stereo not given)	20.5
CCOc1ccc(C(=O)CC(SC2CCCCC2)C(=O)O)cc1 (stereo not given)	16.1
FC(F)(F)C1CCc2nnc(CNCc3ccsc3)n2C1 (stereo not given)	37
CC(C)Oc1cccc(F)c1C(C(=O)O)N(C)Cc1ccon1 (stereo not given)	71.2
O=C(C1CC=CC1)N1CCC2(CC1)CNCCO2	29
Cc1nc(N2CCCC2)nc2c1CCN(Cc1ccsc1)CC2	4.1
Cn1cc(CN2CCCC23CCN(C(=O)c2cccs2)CC3)cn1	28.4
Cc1csc(C2(NCc3nc(-c4ccco4)no3)CCCC2)n1	62
Cn1nnnc1SCc1cc2c(cc1Cl)OCO2	25.2
COc1ccc(N2CCC(N(C)C(=O)Nc3ccncc3)CC2)cc1	52.8
c1ccc(COC[C@]23COC[C@H]2CN(c2ncccn2)C3)nc1	53
Cc1cc(SCC(N)=O)nc(-c2ccc(F)cc2)n1	-6.18
Cc1ccc(C(=O)N2CCC3(CC(N(C)c4ccncn4)C3)C2)cn1 (stereo not given)	41.2
CCc1ccc(-n2nnc(C(=O)O)c2-c2ccccn2)cc1	9.84
CC(=O)NC(CC(=O)Nc1ccc(C)cn1)c1ccccc1 (stereo not given)	27.6
CCC(CNC(=O)c1ccccc1OC)N1CCc2ccccc2C1 (stereo not given)	63.3
CN1CCN(C[C@@H]2CN(C(=O)CC3CCCCC3)C[C@@H]2CO)CC1	6.65

Compound	INHIBITION [%]
Nc1cc2c(nn1)CCN(C(=O)CC1CCCC1)C2	2.26
O=C([C@H]1COC[C@H]2CN(C3CCCC3)C[C@H]21)N1CCOCC1	74.7
CC(C)COc1cncc(N2CCCC(CC(N)=O)C2)n1 (stereo not given)	4.82
CCOc1c(Cl)cc(/C=C/c2ncc(C(=O)O)s2)cc1OC	7.27
CCC(C(=O)N1CCN(S(=O)(=O)N2CCCC2)CC1)n1cccn1 (stereo not given)	13
CC1(C)CC(CC(=O)N2CC(C)(C)[C@@](C)(O)C2)CC(C)(C)N1	70.2
COCCNC(=O)Cn1c(-c2ccc(F)cc2)nc(C)c(CCO)c1=O	-20.7
Cc1nn(COc2cccc(F)c2)c(C)c1NC(=O)C1CC1	46.6
Cc1ccc(C(=O)NCCn2nc(-n3cncn3)ccc2=O)c(C)c1	16.5
Cc1nc(NCC(O)CN2CCCCCC2)c2c(C)nn(C)c2n1 (stereo not given)	-30.3
CCc1nc(C2CCCN2C(=O)c2ccc3c(c2)[nH]c(=O)n3C)no1 (stereo not given)	-21.7
Cc1cncc(C2CCN(C(=O)CCc3ccnn3C)CC2)n1	6.32
Cc1c(C(=O)N2CCOCC2)nnn1-c1ccc2ncccc2c1	-29.7
O=C(CCOc1ccc(F)cc1)N1CCCC1Cn1cccn1 (stereo not given)	30.6
COc1cc(C(=O)NS(=O)(=O)c2cccc(C#N)c2)ccc1C	14.4
COCCOCC1(CNC(=O)c2ccc(OC)cc2)C[C@@H](O)[C@@H](O)C1 (stereo not given in full)	50.6
COc1cccc(SCC(=O)N2CCCC(N3CCCC3=O)C2)c1 (stereo not given)	15.5
Cc1ccccc1C(CNC(=O)CSc1nnc(N)s1)N(C)C (stereo not given)	54.7
Cc1cccn2c(=O)cc(OC(=O)c3ccccc3Cl)nc12	26.7
c1ccc(CCN2CCCC2c2ccnc(Nc3cnccn3)n2)cc1 (stereo not given)	25.8
Cc1cnc(C(=O)N(CCN(C)C)Cc2ccc(Cl)cc2)cn1	12.2
